Reference: PubChem BioAssay AID1159580 (chemical genetic matrix, 2015)
Screen size: about 5,500 compounds; about 2,000 (36%) were called active. Inconclusive results (about 18%) are left out. Some of the results follow. Unmarked numbers belong to inactive results. No stated cut-off is given here; in the data, active means normalized growth mostly below about 0.91 (no sharp cut-off); inconclusive means no clear call, values can overlap the other calls; inactive means mostly above about 0.92.

Assay: chemical genetic growth profiling, strain panel (AID 1159580);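 further: tested at 20 µM; growth read once vehicle control cultures reached saturation at 30 °C; 1 = growth at the plate median or of vehicle wells; lower values mean less growth of the strain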
Settings: growth OD

COc1ccc2cc1Oc1ccc(cc1)C[C@H]1c3cc(c(OC)cc3CCN1C)Oc1c(OC)c(OC)cc3c1[C@H](C2)N(C)CC3
normalized growth (S. cerevisiae deletion strains, locus YKL009W, strain mrt4, hits give low values): 1.02 | normalized growth (S. cerevisiae deletion strains, locus YKL068W, hits give low values): 1.01 | normalized growth (S. cerevisiae deletion strains, locus YKL085W, strain MDH1 (second series), hits give low values): 1.01 | normalized growth (S. cerevisiae deletion strains, locus YKL085W, strain MDH1, hits give low values): 1.01 | normalized growth (S. cerevisiae deletion strains, locus YKL160W, strain elf1, hits give low values): 0.99 | normalized growth (S. cerevisiae deletion strains, locus YKL190W, strain CNB1, hits give low values): 1.01 | normalized growth (S. cerevisiae deletion strains, locus YKR001C, strain vps1, hits give low values): 0.973 | normalized growth (S. cerevisiae deletion strains, locus YKR026C, strain gcn3, hits give low values): 1 | normalized growth (S. cerevisiae deletion strains, locus YKR091W, strain srl3, hits give low values): 1 | normalized growth (S. cerevisiae deletion strains, locus YLL001W, strain dnm1, hits give low values): 0.986 | normalized growth (S. cerevisiae deletion strains, locus YLL026W, hits give low values): 1 | normalized growth (S. cerevisiae deletion strains, locus YLL041C, strain sdh2, hits give low values): 1 | normalized growth (S. cerevisiae deletion strains, locus YLR027C, strain aat2, hits give low values): 1.01 | normalized growth (S. cerevisiae deletion strains, locus YLR039C, strain RIC1, hits give low values): 0.94 | normalized growth (S. cerevisiae deletion strains, locus YLR058C, strain SHM2, hits give low values): 1.01 | normalized growth (S. cerevisiae deletion strains, locus YLR102C, strain apc9, hits give low values): 1.01 | normalized growth (S. cerevisiae deletion strains, locus YLR113W, strain HOG1, hits give low values): 1.07 | normalized growth (S. cerevisiae deletion strains, locus YLR221C, strain rsa3, hits give low values): 1.01 | normalized growth (S. cerevisiae deletion strains, locus YLR258W, strain gsy2, hits give low values): 1.01 | normalized growth (S. cerevisiae deletion strains, locus YLR262C, strain YPT6 (second series), hits give low values): 0.975 | normalized growth (S. cerevisiae deletion strains, locus YLR262C, strain YPT6, hits give low values): 0.993 | normalized growth (S. cerevisiae deletion strains, locus YLR268W, strain sec22, hits give low values): 1.01 | normalized growth (S. cerevisiae deletion strains, locus YLR320W, strain mms22, hits give low values): 0.987 | normalized growth (S. cerevisiae deletion strains, locus YLR330W, strain CHS5, hits give low values): 1.02 | normalized growth (S. cerevisiae deletion strains, locus YLR342W, strain FKS1 (second series), hits give low values): 0.885 | normalized growth (S. cerevisiae deletion strains, locus YLR342W, strain FKS1, hits give low values): 1.01 | normalized growth (S. cerevisiae deletion strains, locus YLR357W, strain rsc2, hits give low values): 0.977 | normalized growth (S. cerevisiae deletion strains, locus YLR370C, strain arc18, hits give low values): 0.914 | normalized growth (S. cerevisiae deletion strains, locus YLR371W, strain rom2, hits give low values): 1.01 | normalized growth (S. cerevisiae deletion strains, locus YLR384C, strain iki3, hits give low values): 1.01 | normalized growth (S. cerevisiae deletion strains, locus YLR418C, strain cdc73, hits give low values): 0.96 | normalized growth (S. cerevisiae deletion strains, locus YML016C, strain PPZ1, hits give low values): 1 | normalized growth (S. cerevisiae deletion strains, locus YML032C, strain rad52, hits give low values): 1.01 | normalized growth (S. cerevisiae deletion strains, locus YML120C, strain ndi1, hits give low values): 1.02 | normalized growth (S. cerevisiae deletion strains, locus YML124C, strain tub3, hits give low values): 1.02 | normalized growth (S. cerevisiae deletion strains, locus YMR058W, strain fet3, hits give low values): 1 | normalized growth (S. cerevisiae deletion strains, locus YMR078C, strain ctf18, hits give low values): 1.02 | normalized growth (S. cerevisiae deletion strains, locus YMR125W, strain sto1, hits give low values): 0.992 | normalized growth (S. cerevisiae deletion strains, locus YMR129W, hits give low values): 1.02 | normalized growth (S. cerevisiae deletion strains, locus YMR205C, strain PFK2, hits give low values): 0.963 | normalized growth (S. cerevisiae deletion strains, locus YMR223W, strain ubp8, hits give low values): 0.986 | normalized growth (S. cerevisiae deletion strains, locus YMR231W, strain pep5, hits give low values): 1.01 | normalized growth (S. cerevisiae deletion strains, locus YMR263W, strain SAP30, hits give low values): 1 | normalized growth (S. cerevisiae deletion strains, locus YMR307W, strain GAS1, hits give low values): 0.966 | normalized growth (S. cerevisiae deletion strains, locus YNL067W, strain RPL9B, hits give low values): 1.01 | normalized growth (S. cerevisiae deletion strains, locus YNL071W, strain lat1, hits give low values): 0.998 | normalized growth (S. cerevisiae deletion strains, locus YNL128W, strain TEP1, hits give low values): 1.01 | normalized growth (S. cerevisiae deletion strains, locus YNL153C, strain GIM3, hits give low values): 0.995 | normalized growth (S. cerevisiae deletion strains, locus YNL183C, strain NPR1, hits give low values): 0.999 | normalized growth (S. cerevisiae deletion strains, locus YNL209W, strain ssb2, hits give low values): 0.995 | normalized growth (S. cerevisiae deletion strains, locus YNL233W, strain BNI4, hits give low values): 0.995 | normalized growth (S. cerevisiae deletion strains, locus YNL248C, strain rpa49, hits give low values): 1.01 | normalized growth (S. cerevisiae deletion strains, locus YNL250W, strain rad50, hits give low values): 1.02 | normalized growth (S. cerevisiae deletion strains, locus YNL271C, strain bni1, hits give low values): 1.01 | normalized growth (S. cerevisiae deletion strains, locus YNL298W, strain CLA4, hits give low values): 1.01 | normalized growth (S. cerevisiae deletion strains, locus YNL307C, strain MCK1, hits give low values): 0.902 (active) | normalized growth (S. cerevisiae deletion strains, locus YNL322C, strain KRE1 (second series), hits give low values): 1.01 | normalized growth (S. cerevisiae deletion strains, locus YNL322C, strain KRE1, hits give low values): 1.02 | normalized growth (S. cerevisiae deletion strains, locus YNR049C, strain mso1, hits give low values): 0.991 | normalized growth (S. cerevisiae deletion strains, locus YNR052C, strain pop2, hits give low values): 0.968 | normalized growth (S. cerevisiae deletion strains, locus YOL006C, strain TOP1, hits give low values): 0.632 | normalized growth (S. cerevisiae deletion strains, locus YOL012C, strain htz1): 0.904 | normalized growth (S. cerevisiae deletion strains, locus YOL147C, strain pex11, hits give low values): 1.01 | normalized growth (S. cerevisiae deletion strains, locus YOR001W, strain rrp6, hits give low values): 1 | normalized growth (S. cerevisiae deletion strains, locus YOR061W, strain CKA2, hits give low values): 0.993 | normalized growth (S. cerevisiae deletion strains, locus YOR069W, strain VPS5, hits give low values): 1.01 | normalized growth (S. cerevisiae deletion strains, locus YOR070C, strain gyp1, hits give low values): 1 | normalized growth (S. cerevisiae deletion strains, locus YOR080W, strain dia2, hits give low values): 0.995 | normalized growth (S. cerevisiae deletion strains, locus YOR083W, strain WHI5, hits give low values): 0.968 | normalized growth (S. cerevisiae deletion strains, locus YOR106W, strain vam3, hits give low values): 0.961 | normalized growth (S. cerevisiae deletion strains, locus YOR136W, strain idh2, hits give low values): 0.999 | normalized growth (S. cerevisiae deletion strains, locus YOR144C, strain elg1, hits give low values): 1.01 | normalized growth (S. cerevisiae deletion strains, locus YOR184W, strain ser1, hits give low values): 1.02 | normalized growth (S. cerevisiae deletion strains, locus YOR231W, strain MKK1, hits give low values): 0.974 | normalized growth (S. cerevisiae deletion strains, locus YOR265W, strain rbl2, hits give low values): 0.984 | normalized growth (S. cerevisiae deletion strains, locus YOR270C, strain vph1, hits give low values): 0.723 (active) | normalized growth (S. cerevisiae deletion strains, locus YOR290C, strain snf2, hits give low values): 0.937 | normalized growth (S. cerevisiae deletion strains, locus YOR316C, strain cot1, hits give low values): 1.01 | normalized growth (S. cerevisiae deletion strains, locus YPL051W, strain arl3, hits give low values): 0.982 | normalized growth (S. cerevisiae deletion strains, locus YPL055C, strain LGE1, hits give low values): 0.975 | normalized growth (S. cerevisiae deletion strains, locus YPL078C, strain atp4, hits give low values): 0.974 | normalized growth (S. cerevisiae deletion strains, locus YPL106C, strain sse1, hits give low values): 0.984 | normalized growth (S. cerevisiae deletion strains, locus YPL240C, strain hsp82, hits give low values): 1.01 | normalized growth (S. cerevisiae deletion strains, locus YPL241C, strain CIN2, hits give low values): 1 | normalized growth (S. cerevisiae deletion strains, locus YPL256C, strain CLN2, hits give low values): 1.02 | normalized growth (S. cerevisiae deletion strains, locus YPR119W, strain clb2, hits give low values): 1.01 | normalized growth (S. cerevisiae deletion strains, locus YPR141C, strain kar3, hits give low values): 1.02 | normalized growth (S. cerevisiae deletion strains, locus YPR163C, strain tif3, hits give low values): 0.987 | normalized growth (S. cerevisiae deletion strains, locus YPR167C, strain met16, hits give low values): 1.01 | normalized growth (S. cerevisiae deletion strains, strain wtn01, hits give low values): 1 | normalized growth (S. cerevisiae strains, strain wild type, hits give low values): 0.981
